Measured values published in PubChem BioAssay (Tox21).
Several values for one entry are separate records, joined by “and”; a condition that tells them apart may be missing. Equal entries are not always repeated. Results filed as inconclusive are left out. Activity calls are given as the source filed them. Calls come from the whole dose curve; as a rule, active = well fitted cell-killing curve with a large enough effect in the repeat runs; inconclusive = weak or mixed curves, or effect the other way; inactive = no such curve, though single readings can be large or run the other way.

Experiment: qHTS assay to identify small molecule antagonists of the sonic hedgehog signaling (Shh) pathway - cell viability counter screen (AID 1259367); note: nearly all actives have a fitted effect of over 55% in size
Details: NIH/3T3 Gli1-Luc viability, CellTiter-Fluor, 24 h; series mostly up to 92.4 µM; viability change, negative = cytotoxic: at the top concentration
From the text: National Center for Advancing Translational Sciences [NCATS]
NIH Chemical Genomics Center [NCGC]
U.S. Environmental Protection Agency [EPA]
National Institutes of Environmental Health Sciences [NIEHS]
National Toxicology Program [NTP]
U.S. Food and Drug Administration [FDA]
The sonic hedgehog (Shh) pathway is essential for normal embryonic development. Dysregulation of the Shh pathway can cause severe developmental defects in organs. Therefore chemicals that interfere with the pathway are potential developmental toxicants. A cell line designated 3T3Gli1-Luc (DMB/OARSA/CFSAN/FDA, Laurel, MD), a NIH/3T3 derived clone containing stably integrated Gli1-Luc reporter is used to detect chemical interference of the Shh pathway, by changes in the expression of the firefly Luc gene under the control of the Gli1 transcriptional response element. This cell line was used to screen Tox21 libraries for identifying and prioritizing the potential developmental toxicants that interfere Shh pathway. Conditioned medium-stimulated mode was used to screen for chemicals inhibiting Shh signaling. The cytotoxicity of the compounds was tested in parallel by measuring the cell viability using CellTiter-Fluor assay system (Promega, Madison, WI) in the same wells.
Tox21 Assay Protocol Summary:
3T3 Gli1-Luc cells were dispensed at 2,000 per well in 5uL of culture medium into white solid bottom 1536-well plates (Greiner Bio-One, Monroe, NC) using a Multidrop Combi (Thermo Scientific, Waltham, MA) dispenser. The assay plates were incubated at 37 C and 5% CO2 for 4hr, and then 23nL of compounds dissolved in DMSO and positive control were transferred using a Pintool station (Wako, San Diego, CA). The compound transfer was followed by the addition of 1ul conditioned medium or assay buffer using two separate tips of Flying Reagent Dispenser (FRD, Aurora Discovery, San Diego, CA). The assay plates were incubated at 37C and 5% CO2 for 24hr. For viability read, after 23hr of compound treatment, 1uL of CellTiter-Fluor reagent (Promega Corporation, Madison, WI) was added to each well of the assay plates using Flying Reagent Dispenser (FRD, Aurora Discovery, San Diego, CA) and incubated the assay plates at 37C for 1hr. The fluorescence signal was quantified using a ViewLux plate reader (Perkin Elmer, Shelton, CT).
% is set by controls: 0 for no effect and ±100 for the full control effect; potency is the fitted concentration of half-maximal effect.

Structure (SMILES)	viability change, negative = cytotoxic	Potency
CC(C)(C)c1ccc(CCOc2ncnc3ccccc23)cc1	-4.47% (inactive)	
CCCCC#N	0.469% (inactive)	
O=C1c2ccccc2C(=O)N1SC(Cl)(Cl)Cl		9.55 µM (active) and 17.2 µM (active)
c1ccc2sc(SNC3CCCCC3)nc2c1		inactive
Cc1ncc(C[n+]2csc(CCO)c2C)c(N)n1	1.54% (inactive)	
CCNC(=O)NC(=O)/C(C#N)=N/OC	1.05% (inactive)	
O=C([O-])c1ccccn1.O=C([O-])c1ccccn1.O=C([O-])c1ccccn1.[Cr+3]	13.5% (inactive)	
CCCCCl	5.74% (inactive)	
OCC1CO1 (stereo not given)		inactive
CCCCOC(=O)CCC(=O)OCCCC	2.64% (inactive)	
O=CC=O	-7.35% (inactive)	
CCCCCCCCCCCC[N+](C)(C)CCOc1ccccc1		48.6 µM (active)
CC(C)CCCCCCCOC(=O)c1ccccc1C(=O)OCCCCCCCC(C)C	-0.229% (inactive)	
CCc1cnc(C2=NC(C)(C(C)C)C(=O)N2)c(C(=O)O)c1 (stereo not given)		inactive
CCN(C(C)=O)c1cccc(-c2ccnc3c(C#N)cnn23)c1	0.192% [at 42.5 µM] (inactive)	
CCOP(=S)(S)OCC	0.647% (inactive)	
CCOC(=O)NC(O)C(Cl)(Cl)Cl (stereo not given)	1.82% [at 42.5 µM] (inactive)	
OCCSSCCO	1.19% (inactive)	
COC(=O)Cc1ccccc1	4.25% (inactive)	
COC1=CC(=O)O[C@@H](/C=C/c2ccc3c(c2)OCO3)C1	-12.1% (inactive)	

Structure (SMILES)	viability change, negative = cytotoxic	Potency
Cc1cccc(C)c1NC1=NCCCS1	-2.84% [at 42.5 µM] (inactive)	
Cc1ccc(N)c(C)c1		inactive
C[C@H]1[C@@H]2Cc3ccc(O)cc3[C@@]1(C)CCN2C	-19.7% [at 240 µM] (inactive)	
NNCCO	0.344% (inactive)	
COc1cc(C[C@@H](C)N)c(OC)cc1Br	-16.9% (inactive)	
FC(Cl)(Cl)C(F)(Cl)Cl	-0.638% (inactive)	
ClCc1ccccc1Cl	2.9% (inactive)	
O=[N+]([O-])/C=C/c1ccccc1	-26.6% (inactive)	
C[C@]12C=CC3=C4CCC(=O)C=C4CC[C@H]3[C@@H]1CC[C@@H]2O		inactive
O=S(=O)(c1ccccc1)c1ccccc1	5.34% (inactive)	
CC(C)OC(=O)Cc1ccccc1	6.49% (inactive)	
O=[N+]([O-])O[C@H]1CO[C@H]2[C@@H]1OC[C@H]2O[N+](=O)[O-]	3.16% [at 42.5 µM] (inactive)	
C=CCOCC1CO1 (stereo not given)	-2.05% (inactive)	
C=CC(C)(CCC=C(C)C)OC(=O)c1ccccc1N (stereo not given)	4.8% (inactive)	
Cc1ccc2c(C)cccc2c1	3.63% (inactive)	
C=CCc1ccc(OC(=O)Cc2ccccc2)c(OC)c1	0.994% (inactive)	
COc1ccc(C(O)(c2cncnc2)C2CC2)cc1 (stereo not given)	-4.64% (inactive)	
CN(C1CCCCC1)C1CCCCC1	1.53% (inactive)	
CCCCCBr	-0.739% (inactive)	
CC(Oc1cccc(Cl)c1)C(=O)O (stereo not given)	-14% (inactive)	
